Reference: PubChem BioAssay AID720706 (Broad Institute, 2013)
In all, about 350,000 compounds went through this assay and about 5,500 (1.6%) were called active.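 How the source made its calls: active means significant combined selectivity score with lowered wild-type GFP, culture density cut under 30%, mutant RFP and density less affected; inactive means any of these conditions unmet.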 What follows is part of a selection rich in actives, with near analogues and random picks from the rest.

assay: GFP drop in mixed WT/humanized-ribosome E. coli culture – GFP/RFP fluorescence, OD600, single point, bacterial rRNA inhibitor project, primary screen (AID 720706); details: E. coli WT GFP vs humanized-ribosome RFP mutants, 24 h; GFP signal change (wild-type ribosome): stronger effect = lower value, DMSO median 0, no signal -100; OD600 change: measured here: OD600 growth, DMSO median 0, no signal -100; RFP signal change: measured here: RFP humanized mutant strains, DMSO median 0, no signal -100, concentration not given here

| Structure (SMILES) | GFP signal change (wild-type ribosome) | OD600 change | RFP signal change |
| --- | --- | --- | --- |
| C[C@@H]1CN([C@H](C)CO)C(=O)c2cccc(NC(=O)C3CC3)c2O[C@@H]1CN(C)C(=O)Nc1ccccc1 | 4.57% (inactive) | 10.7% | -0.0555% |
| O=C(O)c1[nH]c2ccccc2c1C(c1cccc(O)c1)c1c(C(=O)O)[nH]c2ccccc12 | -25.6% (active) | -18.5% | 8.53% |
| O=C1/C(=C/c2ccc(F)cc2)SC(=S)N1CCCC(=O)N1CCCCC1CCO (centres undefined) | -19.1% (inactive) | -28.5% | -4.34% |
| Cc1ccc(C(=O)OCC(=O)N2CC(C)CC(C)C2)cc1S(=O)(=O)N1CCCCC1 (centres undefined) | -26.5% (inactive) | -33.2% | -6.95% |
| O=C(NN=Cc1ccccc1O)NN=Cc1ccccc1O | -15.2% (inactive) | -34.3% | -9.61% |
| Cc1ccc2nc(-c3ccc(NC(=O)CN(C)S(=O)(=O)c4ccccc4)cc3)sc2c1 | 6.45% (inactive) | 6.57% | -1.11% |
| N#CCC(=O)N/N=C/c1cn(Cc2ccc3ccccc3c2)c2ccccc12 | 1.46% (inactive) | -2.06% | 0.715% |
| Cc1nc2nc[nH]n2c(=O)c1C/C=C/c1ccccc1 | -22.4% (active) | 1.36% | -5.82% |
| O=C(NCc1ccc2c(c1)OCO2)c1c(-c2ccsc2)sc2ccccc12 | -2.63% (inactive) | 5.46% | -0.565% |
| COc1ccc(-c2cn(CC[C@@H]3CC[C@@H](NS(=O)(=O)c4ccccc4C)[C@H](CO)O3)nn2)cc1 | -0.161% (inactive) | 0.015% | 1.23% |
| Cc1noc(C)c1NC(=O)N(C)C[C@H]1OCCCC[C@@H](C)Oc2ccc(NC(=O)NC(C)C)cc2C(=O)N([C@@H](C)CO)C[C@H]1C | -0.208% (inactive) | -7.75% | -1.31% |
| Cc1cccc(-c2ccc([C@@H]3[C@@H](CO)N4CCCCN(S(=O)(=O)c5cccs5)C[C@H]34)cc2)c1 | -37.8% (active) | -24.1% | -1.67% |
| COc1cc(CN2CC3(CN(S(=O)(=O)c4cccs4)C3)c3c(n(C)c4cc(OC)ccc34)[C@H]2CO)cc(OC)c1 | 4.45% (inactive) | -5.95% | -2.78% |
| NNC(=O)c1cnn(-c2ccccc2)c1C(F)(F)F | 5.13% (inactive) | 9.29% | -0.665% |
| COc1ccc(NC(=O)N(C)C[C@@H]2Oc3ccc(NS(=O)(=O)c4ccc(C)cc4)cc3CC(=O)N([C@@H](C)CO)C[C@H]2C)cc1 | 0.124% (inactive) | -3.65% | 1.41% |
| Oc1c(Br)cc(/C=N/NC(=S)NCC2CCCO2)cc1Br (centres undefined) | -32.6% (active) | -2.28% | 0.247% |
| CC[C@]1(C(=O)OC)[C@H]2C(=O)N(Cc3ccccc3)C(=O)[C@H]2[C@H]2CN=C(SCc3ccccc3)N21 | -30.1% (inactive) | -42.8% | -8.47% |
| O=C(NCC1CC1)[C@@H]1[C@@H](CO)[C@@H]2Cn3c(ccc(-c4ccncc4)c3=O)[C@H]1N2Cc1nccs1 | 2.96% (inactive) | 4.86% | -1.83% |
| Cc1cc(-c2ccc(C)c(S(=O)(=O)NC(C)Cc3ccco3)c2)on1 (centres undefined) | -34.9% (active) | -21.1% | 0.997% |
| OC[C@@H]1CN(Cc2ccc(F)cc2)C[C@H](n2cnc3c(NC4CCCC4)ncnc32)O1 | -15.1% (inactive) | -8.49% | 0.518% |
| FC(F)(F)Oc1ccc(NC(=S)NCc2ccccc2)cc1 | -56.8% (inactive) | -77.1% | -19.9% |

| Structure (SMILES) | GFP signal change (wild-type ribosome) | OD600 change | RFP signal change |
| --- | --- | --- | --- |
| CC(=O)NC(c1ccccc1)c1nc(-c2cccc(C(C)C)c2)cs1 (centres undefined) | 2.35% (inactive) | -27.5% | 4.32% |
| C[C@@H]1CN(C)C(=O)c2cc([N+](=O)[O-])ccc2O[C@@H]1CN(C)C(=O)OC(C)(C)C | -2.71% (inactive) | 7.21% | -0.0835% |
| COc1ccc(S(=O)(=O)Nc2ccc3c(c2)CC(=O)N([C@H](C)CO)C[C@H](C)[C@@H](CN(C)C)O3)cc1 | 2.15% (inactive) | 13.2% | -1.01% |
| NC(=O)c1ccc(CN2CCC(Cc3ccccc3)CC2)cc1 | 20.9% (inactive) | 10.4% | 1.24% |
| COCC#Cc1ccc2c(c1)O[C@H](CN(C)C(=O)CC1CC1)[C@@H](C)CN([C@@H](C)CO)S2(=O)=O | 1.22% (inactive) | 3.88% | -1.84% |
| O=[N+]([O-])c1cc(C(F)(F)F)ccc1NCCc1ccncc1 | 1.68% (inactive) | 6.66% | -1.21% |
| Cc1cc(SCc2c(F)cccc2Cl)nc(=O)[nH]1 | -15.5% (inactive) | 0.505% | -0.535% |
| Cc1ccc2c(c1)C1C[N+](C)(CC(=O)c3ccccc3)CCC1N2C(=O)c1ccccc1Cl (centres undefined) | -33.1% (active) | -36.3% | 20.4% |
| C[C@H]1CN([C@@H](C)CO)C(=O)CCCn2nncc2CO[C@H]1CN(C)Cc1ccc2c(c1)OCO2 | -1.02% (inactive) | 5.54% | 0.27% |
| Cc1ccc(S(=O)(=O)N(C)C[C@@H]2Oc3ccc(NS(=O)(=O)c4cn(C)cn4)cc3C(=O)N([C@@H](C)CO)C[C@H]2C)cc1 | 0.239% (inactive) | -1.14% | 0.319% |
| CC(C)(C)[S@](=O)N1Cc2cc(C(=O)N[C@@H]3CCN(Cc4ccccc4)C3)nc(-c3cccc(-c4ccncc4)c3)c2[C@@H]1CCO | 1.13% (inactive) | 9.43% | -4.39% |
| O=C(/C=C\c1cn(-c2ccccc2)nc1-c1cccs1)N1CCOCC1 | -25.3% (active) | -11.3% | -10.9% |
| Cc1ccc(S(=O)(=O)NCCC(c2ccccc2)c2ccccc2)cc1C(=O)O | -40.5% (active) | -24.2% | -13.9% |
| OCc1ccc(OCCCOc2cccc3cccnc23)cc1 | -10.7% (inactive) | -8.81% | -4.97% |
| CC(=O)N1C[C@@H]2C(c3ccccc3)[C@@H](C1)N2C(=O)NC(C)C (some centres undefined) | 1.98% (inactive) | 3.76% | -1.21% |
| O=C(CSc1nn(-c2ccc(F)cc2)c(=S)s1)NC1CCS(=O)(=O)C1 (centres undefined) | 9.16% (inactive) | 9.88% | 20.6% |
| CC1(C)CC(=O)C=C(c2ccc(Cl)c(C(F)(F)F)c2)C1 | 2% (inactive) | -0.255% | -10.1% |
| CC(C)(C)C(=O)OCc1nc(-c2ccc(O)c(O)c2)cs1 | -25.8% (active) | -12.7% | -1.12% |
| Cn1cc(CCC(=O)NC2CC2)c2ccccc21 | 4.27% (inactive) | 10.1% | -0.645% |
| COc1ccc(Cl)cc1NC(=O)NC(C)C(C)(C)C (centres undefined) | -0.51% (inactive) | 1.25% | 0.006% |
| Cc1cc2cc(CN(Cc3cccs3)Cc3nnnn3CC3CCCO3)c(=O)[nH]c2cc1C (centres undefined) | -7.06% (inactive) | -4.84% | -2.86% |

| Structure (SMILES) | GFP signal change (wild-type ribosome) | OD600 change | RFP signal change |
| --- | --- | --- | --- |
| Cc1c(-c2ccccc2)n[nH]c1C(=O)N=Nc1c(O)[nH]c2ccccc12 | -5.9% (inactive) | -4.62% | 2.09% |
| CN(C)CCCNC(=O)C[C@H]1CC[C@H]2[C@@H](COC[C@H](O)CN2C(=O)c2ccncc2)O1 | 1.62% (inactive) | 1.82% | -2.93% |
| CC(C)Cc1nnc(NC(=O)CCc2ccccc2)s1 | 2.89% (inactive) | 0.415% | 0.86% |
| CCOC(=O)c1c(CC(C)C)csc1/N=C/C1=C(O)CCCC1=O | -13.2% (inactive) | -8.82% | 21.8% |
| COc1ccc(C(=O)C2CCCN(C(=O)c3ccc(OC)o3)C2)c(C)c1 (centres undefined) | -3.94% (inactive) | -8.41% | -1.22% |
| CCn1c(CNC(=O)c2cc(OC)c(OC)c(OC)c2)cc2cc(C)ccc21 | 15.4% (inactive) | 1.59% | -1.24% |
| O=C(NC(=S)Nc1ccc(Cl)cc1Cl)C1CC1 | -7.95% (inactive) | -11.5% | 2.17% |
| O=C(NCc1ccc2c(c1)OCO2)c1sccc1Br | -28% (active) | -4.74% | 4.92% |
| O=S(=O)(Cc1ccccc1)N1CCCCN2[C@@H](CO)[C@H](c3ccc(-c4ccccc4)cc3)[C@@H]2C1 | -9.68% (inactive) | -41.9% | 18.6% |
| O=S1(=O)CC(N2CCN(Cc3ccccc3F)CC2)CN1Cc1cn(Cc2ccccc2)nn1 (centres undefined) | 15% (inactive) | 11.5% | 0.47% |
| CO[C@@H]1CN(C)C(=O)c2ccc(NS(C)(=O)=O)cc2OC[C@@H](C)N(C(=O)C2CCOCC2)C[C@@H]1C | 2.81% (inactive) | -0.862% | -0.242% |
| CCN(CC(=O)NCc1ccc(F)cc1)S(=O)(=O)c1ccc(Cl)s1 | -6.72% (inactive) | -25.1% | -2.95% |
| COc1ccc(C(=O)COC(=O)c2c(C)noc2C)cc1Cl | 0.365% (inactive) | -1.69% | 4.01% |
| Cc1ccc(S(=O)(=O)NC(C)C(=O)NCc2ccc(Cl)cc2)cc1 (centres undefined) | -22.7% (active) | -10.8% | -4.03% |
| COc1ccc(S(=O)(=O)Nc2ccc3c(c2)CC(=O)N([C@H](C)CO)C[C@H](C)[C@@H](CN(C)C(=O)NC(C)C)O3)cc1 | 1.06% (inactive) | 6.54% | -0.682% |
| COCc1cn(CC[C@H]2CC[C@H](NC(=O)Cc3cccnc3)[C@H](CO)O2)nn1 | -2.43% (inactive) | -1.71% | -2.1% |
| COC(=O)C[C@@H]1CC[C@@H]2[C@H](COc3ccc(NS(=O)(=O)c4ccccc4F)cc3C(=O)N2C)O1 | -1.08% (inactive) | 1.69% | 1.71% |
| Cc1ccc2c(N)c(C(=O)c3ccccc3)sc2n1 | -33.7% (active) | -0.632% | -10.4% |
| C[C@H]1CCCCO[C@H](CN(C)Cc2ccccc2)[C@@H](C)CN([C@@H](C)CO)C(=O)c2cc(NS(C)(=O)=O)ccc2O1 | 2.67% (inactive) | 3.64% | -3.91% |
| CN1C(=O)c2cc(NC(=O)c3ccccc3)ccc2OC[C@H]2O[C@@H](CC(=O)O)CC[C@@H]21 | 2.79% (inactive) | 3.92% | -0.251% |
| C[C@H](CO)N1C[C@H](C)[C@H](CN(C)Cc2ccc(C(=O)Nc3ccccc3N)cc2)Oc2ccc(NS(C)(=O)=O)cc2C1=O | 5.88% (inactive) | 6.32% | 0.92% |
